# From PubChem BioAssay
# “And” between values parts separate entries of the source, which are not always exact repeats. Identical values can stand only once. The source made the active and inactive calls.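 Rule for the calls, unless noted: active = compounds whose cell count with miR-34 switched on is under 0.7 times the count with it off; inactive = the rest.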
# Key:
# [1] = compounds altering viability of human ES cells (AID 493140; call rule not given here;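 note: cells exposed to compounds for four days before counting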); conditions: human embryonic stem cell survival screen; stronger effect = higher value
# [2] = P. berghei load reduction in hepatocytes – cell-based, HepG2, luciferase luminescence, HepG2 viability, primary screen (AID 624349; in the data active = parasite load remaining mostly below about 12%, no sharp cut-off; inactive = mostly above about 10%;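 note: 100% = mean of DMSO negative control wells on the same plate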); conditions: P. berghei liver stage in HepG2, luciferase luminescence, concentration not given here; parasite load remaining: stronger effect = lower value; viability: measured here: HepG2 viability without parasites
# [3] = Wnt pathway potentiators raising nuclear beta-catenin – imaging, WNT3A-conditioned medium, mouse C2C12, NPC library, primary screen (AID 1117326; in the data active = nuclear beta-catenin stimulation mostly above about 4.2%, no sharp cut-off; inactive = mostly below about 10%); conditions: stronger effect = higher value
# [4] = stimulators of insulin release from INS-1E, primary screen, cell-based, 5 mM glucose, NPC library (AID 1117329;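 active = compound raises insulin release from rat beta cells at 5 mM glucose, no numeric limit stated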); conditions: rat INS-1E insulin secretion, at 10 µM, stronger effect = higher value
# [5] = growth inhibition of GSK3B-pretreated HCT116 cells – cell-based, CellTiter-Glo, 0.2 to 20 µM (AID 1117336;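 active = compounds lowering colon cancer cell viability after pretreatment blocking the GSK3B kinase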); conditions: HCT116 viability after GSK3B inhibitor, at 20 µM, stronger effect = higher value
# [6] = inhibition of endothelial tube formation, primary screen, imaging, VEGF stimulated, CD31 staining, tube area, NPC library (AID 1117340;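 active = compound that reduces growth-factor-driven endothelial tube area in a mixed cell culture, no cutoff stated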); conditions: VEGF-stimulated ADSC/ECFC co-culture, at 10 µM, stronger effect = higher value
# [7] = GLP1 release stimulators, primary, NCI-H716, NPC library (AID 1117341;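 active = compound raises GLP1 secretion from the human gut endocrine cells, with no numeric limit stated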); conditions: NCI-H716 cells, at 10 µM, stronger effect = higher value
# [8] = HCT116 colon cancer cell growth inhibition, primary screen, CellTiter-Glo luminescence, NPC library (AID 1117342;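 active = compounds that lower survival of HCT116 colon cancer cells in the luminescence readout, no numeric limit stated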); conditions: at 20 µM (top of the series)
# [9] = reduced SW480 viability measured with CellTiter-Glo, NPC library, primary (AID 1117343;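 active = compounds that lower viability of the colon cancer cells in the luminescence readout, with no numeric limit stated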); conditions: CellTiter-Glo luminescence; at 20 µM (top of the series) unless noted
# [10] = NPC library primary testing for decreased DLD-1 cell viability via CellTiter-Glo (AID 1117346;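 active = compounds that lower survival of DLD-1 colon cancer cells in the luminescence readout, no cutoff given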); conditions: DLD-1 viability, CellTiter-Glo luminescence; at 20 µM (top of the series)
# [11] = EMT-state selective cytotoxicity in co-culture – imaging, PC-3E GFP, TEM4-18 mCherry, primary screen (AID 1345086;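 active = compounds killing one labelled cell type while sparing the other, by normalised counts and ratio limits, not self-fluorescent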;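 for all read-outs here: cells exposed to compound for 72 h before imaging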;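 for red/green cell ratio (normalised): normalised mesenchymal count divided by normalised epithelial count so high means epithelial killing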); conditions: PC-3E GFP / TEM4-18 mCherry co-culture, imaging cell counts, at 1 µM; for red/green cell ratio (normalised): actives lie on both sides, counts scaled to control wells, 1 = unselective
# [12] = viability loss with induced miR-34 in A549 – imaging, A549 dox-inducible miR-34, nuclei and caspase counts, primary screen (AID 1347080); conditions: A549 miR-34 inducible, Hoechst nuclei count, 48 h
# [13] = MELAS cybrid and Rieske KO viability enhancers – cell-based, MELAS cybrids, Rieske KO mouse fibroblasts, CellTiter-Glo, primary screen (AID 1508586;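 active = mean z-score across replicates of 1.96 or higher in either the MELAS or the Rieske mutant cell line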;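 note: z relative to plate mean and SD of compound and empty wells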); conditions: low glucose
# [14] = molecular target: NAD(+) hydrolase SARM1 (Homo sapiens) (UniProt Q6SZW1); experiment: blocking NAD cleavage by SARM1 SAM-TIR – cell lysate, NAD-Glo luminescence (AID 1508614;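 active = compound whose remaining NAD level is above about 45 nM, limit read from the data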;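 note: higher remaining NAD means stronger inhibition of SARM1 NADase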); conditions: SAM-TIR HEK293T lysate NADase, at 1 µM, stronger effect = higher value
# Sequence of NAD(+) hydrolase SARM1 (Homo sapiens) (Q6SZW1 whole entry, looked up): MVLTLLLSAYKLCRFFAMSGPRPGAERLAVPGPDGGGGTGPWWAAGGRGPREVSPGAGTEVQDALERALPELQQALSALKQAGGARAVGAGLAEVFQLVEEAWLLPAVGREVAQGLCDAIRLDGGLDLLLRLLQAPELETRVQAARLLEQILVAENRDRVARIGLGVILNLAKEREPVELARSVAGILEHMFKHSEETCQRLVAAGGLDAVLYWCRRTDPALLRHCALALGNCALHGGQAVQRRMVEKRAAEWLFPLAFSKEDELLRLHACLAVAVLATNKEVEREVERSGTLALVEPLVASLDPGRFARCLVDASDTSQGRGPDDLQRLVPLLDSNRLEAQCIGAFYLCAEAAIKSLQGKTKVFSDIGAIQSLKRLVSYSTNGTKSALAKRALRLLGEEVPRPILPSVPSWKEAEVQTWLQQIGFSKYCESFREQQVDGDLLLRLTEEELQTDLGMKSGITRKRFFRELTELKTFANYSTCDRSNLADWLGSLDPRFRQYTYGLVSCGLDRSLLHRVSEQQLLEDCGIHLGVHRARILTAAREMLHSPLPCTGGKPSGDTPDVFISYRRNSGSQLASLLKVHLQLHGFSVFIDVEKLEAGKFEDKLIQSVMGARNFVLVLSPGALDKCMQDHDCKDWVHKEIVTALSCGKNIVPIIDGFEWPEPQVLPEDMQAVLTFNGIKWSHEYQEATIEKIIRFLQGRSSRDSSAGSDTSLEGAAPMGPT
# [15] = growth inhibition, single agent or in combination, cell-based, chromothripsis tumors, cisplatin or BGB combos (AID 1671449; in the data active = inhibition above about 80%;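 note: cells exposed for 96 hours; 0% = vehicle DMSO and 100% = killing by high DMSO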); conditions: LFS_MB_P medulloblastoma cells
# [16] = growth inhibition, single agent and combos, cell-based, chromothripsis tumors, cisplatin or BGB combos (AID 1671450; in the data active = inhibition above about 80%;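 note: cells exposed to compound for four days; 0% = vehicle DMSO and 100% = cell killing by high DMSO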); conditions: HDN33 neuroblastoma cells, stronger effect = higher value
# [17] = growth inhibition, single agents and combos, ICB984, cell-based, cisplatin or BGB combos, synergistic combos for chromothripsis tumors (AID 1671451; call rule not given here;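 note: cells exposed for 96 hours before readout; 0% = vehicle DMSO and 100% = killing by high DMSO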); conditions: ICB984 medulloblastoma cells, drug combinations, stronger effect = higher value
# [18] = growth inhibition, single agents and combos, HTB85, cell-based, BGB or cisplatin IC20 combos, synergistic combos for chromothripsis tumors (AID 1671453; in the data active = inhibition above about 80%;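 note: cells exposed for 96 hours before readout; 0% = vehicle DMSO and 100% = high DMSO killing control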); conditions: HTB85 osteosarcoma cells, drug combinations, stronger effect = higher value
# [19] = growth inhibition, MDA-MB-436, cell-based, BGB or cisplatin combos, synergistic combos for chromothripsis tumors (AID 1671458; call rule not given here;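 note: cells exposed for 96 hours; 0% = vehicle DMSO and 100% = killing by high DMSO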); conditions: MDA-MB-436 breast carcinoma growth inhibition, drug combinations, stronger effect = higher value
# [20] = measured here: epithelial PC-3E GFP cell survival
# [21] = measured here: mesenchymal TEM4-18 mCherry cell survival
# [22] = stronger effect = lower value, cell number ratio, induced over uninduced
# [23] = measured here: relative caspase fold change +Dox/-Dox
# [24] = measured here: total cells with miR-34 induction, stronger effect = lower value
# [25] = measured here: total cells without miR-34 induction
# [26] = MELAS cybrid survival, CellTiter-Glo 48 h, stronger effect = higher value
# [27] = Rieske KO mouse fibroblast survival, CellTiter-Glo 72 h
smiles,measurement,setting,value
O=C(CCCN1CCC(O)(c2ccc(Br)cc2)CC1)c1ccc(F)cc1,survival,[1],1.83 (inactive)
same,parasite load remaining,[2],37.2% (inactive) and 72.5% (inactive) and 17.9% (inactive)
same,viability,[2],92.9% and 75.9% and 90.4%
same,nuclear beta-catenin stimulation,[3]; at 10 µM,10.3% (inactive)
same,nuclear beta-catenin stimulation,"[3]; stimulation, at 2 µM",1.8%
same,insulin secretion stimulation,[4],5.6% (active)
same,viability decrease,[5],-4.9% (inactive)
same,tube area decrease,[6],24.2% (inactive)
same,GLP1 secretion stimulation,[7],2.1% (inactive)
same,inhibition of viability,[8],46.1% (inactive)
same,viability decrease (inhibition),[9],93.1% (active)
same,viability decrease (inhibition),[10],54.3% (active)
same,red/green cell ratio (normalised),[11],0.73 (inactive)
same,normalised cell number,[11]; [20],1.27
same,normalised cell number,[11]; [21],0.93
same,fold change,[12]; [22],0.861 (inactive) and 0.851 (inactive)
same,fold change,[12]; [23],1.31 and 4.03
same,cell count,[12]; [24],8070 and 10200
same,cell count,[12]; [25],9380 and 12000
same,z-score,[13]; [26],0.333 (inactive)
same,z-score,[13]; [27],0.0415
same,remaining NAD,[14],10 nM (inactive)
CC(C(=O)O)c1ccc2c(c1)Cc1cccnc1O2 (stereo not drawn),parasite load remaining,[2],27% (inactive)
same,viability,[2],105%
same,nuclear beta-catenin stimulation,[3]; at 10 µM,0.4% (inactive)
same,nuclear beta-catenin stimulation,"[3]; stimulation, at 2 µM",-0.1%
same,insulin secretion stimulation,[4],4.3% (inactive)
same,viability decrease,[5],-8.3% (inactive)
same,tube area decrease,[6],-14.8% (inactive)
same,GLP1 secretion stimulation,[7],-2.7% (inactive)
same,inhibition of viability,[8],-12% (inactive)
same,viability decrease (inhibition),[9],18.6% (inactive)
same,viability decrease (inhibition),[10],9.3% (inactive)
same,red/green cell ratio (normalised),[11],0.99 (inactive)
same,normalised cell number,[11]; [20],0.91
same,normalised cell number,[11]; [21],0.9
same,fold change,[12]; [22],1 (inactive) and 0.866 (inactive)
same,fold change,[12]; [23],0.334 and 1.75
same,cell count,[12]; [24],3140 and 9560
same,cell count,[12]; [25],3140 and 11000
same,z-score,[13]; [26],-0.199 (inactive) and 0.41 (inactive) and -0.18 (inactive)
same,z-score,[13]; [27],0.0831 and 0.15 and -0.741
same,remaining NAD,[14],10 nM (inactive)
Nc1ccc2cc3ccc(N)cc3nc2c1,nuclear beta-catenin stimulation,[3]; at 10 µM,164% (active)
same,nuclear beta-catenin stimulation,"[3]; stimulation, at 2 µM",9.1%
same,insulin secretion stimulation,[4],24% (active)
same,viability decrease,[5],42% (active)
same,tube area decrease,[6],-95.9% (inactive)
same,GLP1 secretion stimulation,[7],11.8% (inactive)
same,inhibition of viability,[8],104% (active)
same,viability decrease (inhibition),[9],106% (active)
same,viability decrease (inhibition),[10],45.9% (active)
same,red/green cell ratio (normalised),[11],0.58 (inactive)
same,normalised cell number,[11]; [20],0.74
same,normalised cell number,[11]; [21],0.43
same,fold change,[12]; [22],0.846 (inactive) and 0.958 (inactive)
same,fold change,[12]; [23],0.821 and 1.18
same,cell count,[12]; [24],1150 and 2160
same,cell count,[12]; [25],1360 and 2260
same,z-score,[13]; [26],2.13 (active)
same,z-score,[13]; [27],-2.97
same,remaining NAD,[14],10 nM (inactive)
same,inhibition,"[15]; at 0.5 µM, stronger effect = higher value",-32.2% (inactive)
same,inhibition,"[15]; measured here: combination with BGB IC20, at 0.005 µM",13.5%
same,inhibition,"[15]; measured here: combination with BGB IC40, at 0.005 µM",-11.3%
same,inhibition,"[15]; measured here: combination with BGB IC40, at 0.05 µM",22.5%
same,inhibition,"[15]; measured here: combination with cisplatin, at 0.5 µM, stronger effect = higher value",-47.3%
same,inhibition,"[15]; measured here: combination with cisplatin, at 5 µM, stronger effect = higher value",91.6%
same,inhibition,"[16]; BGB combo, at 5 µM",96.4%
same,inhibition,[16]; at 0.5 µM,-6.06% (inactive)
same,inhibition,"[16]; cisplatin combo, at 5 µM",99.6%
same,inhibition,"[16]; measured here: with BGB IC20 combination, at 0.5 µM",5.24%
same,inhibition,"[16]; measured here: with cisplatin IC20 combination, at 0.5 µM",-17.9%
same,inhibition,"[16]; single agent, at 5 µM",97.6%
same,inhibition,"[17]; BGB IC20 combo, at 0.005 µM",-22.1%
same,inhibition,"[17]; BGB IC40 combo, at 0.005 µM",-20.5%
same,inhibition,"[17]; BGB IC40 combo, at 0.05 µM",98.8%
same,inhibition,[17]; at 0.5 µM,-20.2% (inactive)
same,inhibition,"[17]; cisplatin combo, at 0.05 µM",98.8%
same,inhibition,"[17]; cisplatin combo, at 0.5 µM",-22.1%
same,inhibition,"[17]; cisplatin combo, at 5 µM",-11.1%
same,inhibition,"[17]; measured here: 5 uM single agent, at 5 µM",-9.35%
same,inhibition,[18]; at 0.5 µM,-33.1% (inactive)
same,inhibition,"[18]; measured here: with BGB IC20, at 0.5 µM",-40.6%
same,inhibition,"[18]; measured here: with BGB IC20, at 5 µM",79.3%
same,inhibition,"[18]; measured here: with cisplatin IC20, at 0.5 µM",-43.3%
same,inhibition,"[18]; measured here: with cisplatin IC20, at 5 µM",99.3%
same,inhibition,"[18]; single agent, at 5 µM",84.4%
same,inhibition,[19]; at 0.5 µM,7.24% (inactive)
same,inhibition,"[19]; measured here: BGB combination, at 0.5 µM",-0.519%
same,inhibition,"[19]; measured here: BGB combination, at 5 µM",92.2%
same,inhibition,"[19]; measured here: cisplatin combination, at 0.5 µM",-19.4%
same,inhibition,"[19]; measured here: cisplatin combination, at 5 µM",97.5%
